Hit rate of the full screen: of about 290,000 compounds, about 4,200 (1.4%) were called active. This is one part of a sample in which actives are shown more often than they occur.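 How the source made its calls: active means binding response more than 3 SD above or below the average of its plate-row segment, actives on both sides; inconclusive means wells at one plate position flagged as instrument error; inactive means the rest.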
Target: Mitogen-activated protein kinase kinase kinase 3 (Homo sapiens) (UniProt Q99759)
Assay: modulators of MEKK3-MEK5 PB1 binding, primary screen, biochemical, wildtype MEKK3, multiplex bead flow cytometry, Alexa488-MEK5 (AID 1529);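 further: Alexa488 bead fluorescence after subtracting the streptavidin-only scavenger bead signal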
Conditions: bead-based flow cytometry, Alexa488-MEK5 binding to MEKK3; at 10 µM; actives lie on both sides; 0 = blocked by unlabeled MEK5, 100 = vehicle

Chain of Mitogen-activated protein kinase kinase kinase 3 (Homo sapiens) (Q99759 whole entry, looked up): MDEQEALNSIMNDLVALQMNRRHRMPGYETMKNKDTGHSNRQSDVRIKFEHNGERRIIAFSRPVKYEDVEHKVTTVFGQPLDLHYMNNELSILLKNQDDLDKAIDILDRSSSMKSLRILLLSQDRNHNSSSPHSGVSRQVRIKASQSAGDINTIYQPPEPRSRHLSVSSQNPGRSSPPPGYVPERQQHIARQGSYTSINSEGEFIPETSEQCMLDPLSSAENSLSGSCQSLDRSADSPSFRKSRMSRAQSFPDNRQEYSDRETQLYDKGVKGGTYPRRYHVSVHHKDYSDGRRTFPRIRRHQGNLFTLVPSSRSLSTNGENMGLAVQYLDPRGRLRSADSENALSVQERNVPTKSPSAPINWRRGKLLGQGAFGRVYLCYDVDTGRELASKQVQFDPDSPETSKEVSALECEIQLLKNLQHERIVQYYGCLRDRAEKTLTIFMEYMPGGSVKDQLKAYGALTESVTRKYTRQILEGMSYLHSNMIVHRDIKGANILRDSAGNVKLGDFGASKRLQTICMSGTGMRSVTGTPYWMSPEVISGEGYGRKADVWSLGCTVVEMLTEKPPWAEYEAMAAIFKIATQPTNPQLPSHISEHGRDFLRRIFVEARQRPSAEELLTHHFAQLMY

Binding response (% of control), active:
CCOc1cc(C2C(C(=O)OC)=CN(C3CCCC3)C=C2C(=O)OC)cc(Br)c1O 80% [inhibitor]
CC(=O)Nc1ccc(NC(=O)COc2ccccc2C(=O)Nc2cccc(Cl)c2Cl)cc1 184%
CCCCn1c(SCC(=O)NCCc2ccc(OC)c(OC)c2)nc2c1c(=O)n(C)c(=O)n2C 0% [inhibitor]
O=c1c(/C=N/O)coc2ccc(Cl)cc12 48% [inhibitor]
Cc1cc2cc(CNC(=O)c3cccs3)ccc2[nH]1 73% [inhibitor]
COCC(C)NC(=O)COc1nncc2ccccc12 (stereo not given) 39% [inhibitor]
CC(C)(C)NC(=O)c1cccc(NC(=O)Cc2ccc(Br)cc2)c1 163%
CCN1/C(=C\c2ccc3ccccc3[n+]2CC)Sc2cc(C)ccc21 70% [inhibitor]
CCOc1cc(C(=O)OCC(=O)Nc2cccc(C)c2)ccc1OCC(=O)N1CCOCC1 137%
COc1cccc(OCC(=O)NNC(=O)c2cnccn2)c1 2% [inhibitor]
CCOc1cccc(OCCCOc2cccc3cccnc23)c1 143%
CC(C)CC(=O)NC(=S)Nc1cc(C(=O)O)ccc1Cl 132%

Binding response (% of control), inactive:
O=S(=O)(c1cccc(Cn2nnc(-c3ccc(F)cc3)n2)c1)N1CCOCC1 103%
CC/S(CC1CC1(Cl)Cl)=N\S(=O)(=O)c1ccc(C)cc1 (stereo not given) 96%
O=C(NC(=S)Nc1ccc(Cl)cc1Cl)C1CC1 100%
COc1ccc(S(=O)(=O)N2CCN(C(=O)N(C)C)C2C)cc1 (stereo not given) 102%
Cc1ccc(NC(=O)CSc2nn3c(=O)c(C)nnc3s2)cc1Cl 88%
CN1CCC(CN)(N2CCN(c3ccccc3)CC2)CC1 106%
Cc1cc(C)nc(-n2nc(C)cc2NC(=O)c2ccc(F)cc2F)n1 105%
CCCOc1ccc(C(=O)NCCc2ccccc2)cc1 97%
COC(=O)C(C)NC(=O)COc1ccc2ccccc2c1 (stereo not given) 98%
CC(C)CN(Cc1c(O)ccc2c(=O)c(-c3ccccc3)coc12)CC(C)C 102%
COC(=O)c1cccc(N(CC(=O)NCC2CCCO2)C(=O)CCC(=O)Nc2cc(C)on2)c1 (stereo not given) 103%
CCCCCc1c(C)nc(N2CCN(Cc3ccc4c(c3)OCO4)CC2)[nH]c1=O 98%
COc1ccc(/C=C2\SC(=O)N(CCC(=O)NCCCn3ccnc3)C2=O)cc1 100%
Cc1cc(=O)n2nc(N3CCCC(C(=O)NCc4ccc(Cl)cc4)C3)sc2n1 (stereo not given) 99%
CC(O)c1cccc(NC(=O)Cc2cccc3ccccc23)c1 (stereo not given) 102%
CCOc1ccc(CN2CCN(Cc3c[nH]c4ccccc34)CC2)cc1 99%
CCOC(=O)C1CN(S(=O)(=O)c2ccc(OC)cc2)c2cc(Cl)ccc2O1 (stereo not given) 105%
CNC(C)C#Cc1ccc2sc3cc(OC)c(OC)cc3c(=O)c2c1 (stereo not given) 110%
O=C(NCCCN1CCCCC1)C1CCCN(c2ncnc3c2nc2n3CCCCC2)C1 (stereo not given) 94%
COc1ccccc1N1CCN(c2nc(C)cc(=O)[nH]2)CC1 104%
Cc1ccc(NC(=O)Cc2nnc(SCC(=O)Nc3nncs3)n2C)cc1 97%
O=C(Nc1ccc(S(=O)(=O)N2CCCCCC2)cc1)c1c(F)cccc1F 101%
CCOC(=O)CSc1nnc(NC(=O)C2CC(=O)N(c3ccc(F)cc3)C2)s1 (stereo not given) 102%
CCCc1cc(=O)[nH]c(SCC(=O)N2C(C)CCCC2C)n1 (stereo not given) 107%
CN(CCC1CCOCC1)Cc1cn[nH]c1-c1ccc(-c2ccccc2)cc1 109%
Cc1cc(S(=O)(=O)NCC(C)C)ccc1OCC(=O)NC1CC1 102%
C#CCOCCOCCOCCNc1nc(N2CCN(C(=O)C([C@@H](C)CC)n3cc(C(N)COC(=O)C(F)(F)F)nn3)CC2)nc(N2CCN(C(=O)[C@H](CCCCN)n3cc(C(N)CC(C)C)nn3)CC2)n1 (stereo not given in full) 120%
CS(=O)(=O)N(CC(=O)N1CCOCC1)c1cccc(Cl)c1Cl 102%
CC(NCC(=O)Nc1cc(Cl)cc(Cl)c1)c1ccccc1 (stereo not given) 100%
CCOC(=O)N1CCN(C(=O)c2cn(C)c3ccc(S(=O)(=O)N(CC)CC)cc3c2=O)CC1 98%
Cc1[nH]n(-c2ccccc2)c(=O)c1/C=N/NC(=O)c1ccoc1C 108%
CC(C)(C)NC(=O)Cn1cnc2cc([N+](=O)[O-])ccc2c1=O 95%
Oc1ccc(Br)cc1/C=N/Nc1ccccn1 99%
COC(=O)c1sc(C(F)(F)F)c(-c2ccccc2)c1S(=O)(=O)N(C)C 106%
COc1ccc(C(=O)NCc2nnc(SCC(=O)Nc3cccc(OC)c3)o2)cc1 102%
Cc1ccc(CNC(=O)C2CCCN2S(=O)(=O)c2ccc3c(c2)C(C)(C)C(=O)N3C)cc1 (stereo not given) 104%
CCOC(=O)CC1(NC(=O)c2cc(COc3cncc(Cl)c3)on2)CCCCC1 103%
Cc1cc(C(=O)NCCCc2ccccc2)no1 99%
COC(=O)C1=C[C@@H](C(=O)OC)[C@@H]2C3=C(C(=O)[C@]2(C)NC(=O)c2ccccc2)[C@H](C)n2c(=O)n(C)c(=O)n2[C@@H]3C1 108%
CCOC(=O)N1CCN(CCC(=O)Nc2cc(OC)ccc2OC)CC1 96%
O=C(CN1CCN(Cc2ccccc2)CC1)Nc1ccc(F)c(F)c1 104%
CCN(CC)CCCNC(=O)c1cn(C)c2ccc(S(=O)(=O)N(C)C3CCCCC3)cc2c1=O 100%
CCOc1ccc(C(=O)Nc2ccc(CN3CCOCC3)cc2)cc1Cl 103%
COc1cccc(NC(=O)CN(C)C(=O)Cc2ccc(Cl)cc2Cl)c1 106%
Cc1nnc(SCC(=O)Nc2ccc(S(=O)(=O)Nc3ccc(Cl)nn3)cc2)s1 99%
CC(CN1CCOCC1)OC(=O)c1ccc(C(C)(C)C)cc1 (stereo not given) 106%
CCN1/C(=C/c2ccc3ccc(C)cc3[n+]2CC)Sc2ccccc21 95%
CC1(C)Cc2cccc(OCC(N)=O)c2O1 100%
